# Screening results (PubChem BioAssay)
# The list is not random: actives were taken first. Their share in the collection is about 8.9%.
# KB-V1 cytotox = KB-V1 MDR subline cytotoxicity; KB-V1 MDR cells viability, CellTiter-Glo, 72 h; Potency, µM (series often up to 46.1 µM), actives largely listed as cytotoxic; hit rate 3.4% among 400,000; note: potency is the fitted concentration of half-maximal effect; % is set by controls: 0 for no effect and ±100 for the full control effect; nearly all actives have a fitted effect of over 60% in size
#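 Drug-selected KB-V1 cells, grown in DMEM lacking phenol red with 10% FBS, receive compound titrations; after three days at 37 degrees C, surviving cell ATP is quantified by CellTiter-Glo luminescence and responses normalized and curve-fitted.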
# DRD3 antagonist = antagonists of human D3 dopamine receptor; max response, negative = inhibition, %; P35462; D3R cells, DiscoveRx beta-arrestin luminescence, antagonist mode; active compounds read low; hit rate 2.5% among 360,000; in the data active = max response below about -50%; inconclusive = no clear call, values can overlap the other calls; note: % is set by controls: 0 for no effect and ±100 for the full control effect
# Target sequence (P35462 whole entry, looked up): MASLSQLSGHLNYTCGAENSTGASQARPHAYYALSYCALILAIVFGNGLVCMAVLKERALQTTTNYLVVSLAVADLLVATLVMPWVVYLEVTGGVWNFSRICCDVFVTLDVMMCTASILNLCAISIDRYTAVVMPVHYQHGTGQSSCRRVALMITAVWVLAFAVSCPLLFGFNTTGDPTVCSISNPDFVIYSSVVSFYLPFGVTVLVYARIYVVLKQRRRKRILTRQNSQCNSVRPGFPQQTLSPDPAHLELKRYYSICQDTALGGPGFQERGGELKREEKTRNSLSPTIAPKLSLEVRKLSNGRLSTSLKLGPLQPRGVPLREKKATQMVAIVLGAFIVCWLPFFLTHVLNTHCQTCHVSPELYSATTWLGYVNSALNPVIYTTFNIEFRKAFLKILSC
#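 Cells plated overnight at 1500 cells/well, then exposed to library compounds with dopamine controls for 90 minutes at 37 degrees C. DiscoveRx reagent added for 30–60 minutes at room temperature; luminescence read, quantitative HTS format.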
# MCF10A rereplic = DNA re-replication induction in MCF 10a cells. hit rate 2.9% among 350,000. MCF 10A DNA re-replication, Hoechst nuclear intensity, 48 h. AID 624296. Potency, µM (doses to about 46.1 µM), for the others: at the highest dose activity, positive = re-replication, actives largely listed as activators; note: potency is the fitted concentration of half-maximal effect; % of control where 0% means no effect; nearly all actives have a fitted effect of over 50% in size
# KB-3-1 cytotox = KB-3-1 parental cell cytotoxicity; KB-3-1 viability, CellTiter-Glo ATP luminescence, 72 h; Potency, µM (doses to about 46.1 µM), hits mostly cytotoxic; hit rate 1.4% among 400,000; note: potency is the fitted concentration of half-maximal effect; % is set by controls: 0 for no effect and ±100 for the full control effect; nearly all actives have a fitted effect of over 60% in size
#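 KB-3-1 parental drug-naive adenocarcinoma cells in DMEM/10% FBS, incubated 72 h at 37 C with pin-transferred compounds across a concentration series. Viability by CellTiter-Glo luminescence; concentration-response curves fitted after normalization.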
# DRD3 agonist = D3 dopamine receptor (human) agonism; P35462; D3R DiscoveRx beta-arrestin cells, luminescence, 90 min; max activation, %; hit rate 0.58% among 410,000; AID 652048; in the data active = max activation above about 30%; note: 0% is about no effect
#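 Agonist-mode cell screen: cells plated at 1500/well and incubated overnight at 37 °C, then exposed to library compounds for 90 min at 37 °C. Detection reagent was added for 30–60 min at room temperature, and luminescence was read.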
# SW480 rereplic = inducers of DNA re-replication in SW480 colon cancer cells | AID 624297 | Potency, µM (highest dose often 46.1 µM), for inactives: top-dose re-replication activation, hits mostly activators | hit rate 1.8% among 340,000 | SW480 DNA re-replication, Hoechst DNA content imaging, 48 h; note: potency is the fitted concentration of half-maximal effect; % of control where 0% means no effect; nearly all actives have a fitted effect of over 55% in size
#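 Hoechst fluorescence of nuclei (405 nm excitation, 500-530 nm emission) measured by plate-scanning imager after 48 hr compound exposure at 37 C; re-replication scored as increased number of nuclei with elevated intensity.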
# Active calls of the source: *; i = inactive; ? = inconclusive; · = not tested or not shown; [ ] = remark or other dose. Unless noted, calls come from the whole dose curve; as a rule, active = well fitted curve in the direction sought with a large enough effect; inconclusive = small, poorly fitted or top-dose-only effect, or another doubt; inactive = no such curve, though single readings can be large; an effect the other way counts as inactive or inconclusive.
SMILES,KB-V1 cytotox,DRD3 antagonist,MCF10A rereplic,KB-3-1 cytotox,DRD3 agonist,SW480 rereplic
COC(=O)[C@@]12CCCCN1[C@H](c1ccc(-c3ccc4c(c3)OCO4)cc1)[C@H]1C(=O)N(C)C(=O)[C@H]12,i,11.1,3.66µM*,i,6.5,1.6%
O=C(Nc1cccc(Cl)c1)c1cc(N=Nc2ccc([N+](=O)[O-])cc2Cl)ccc1O,?,-26.1,3.0%,20.6µM*,1.0,6.0%
c1ccc(CCNc2ncnc3c2cnn3-c2ccccc2)cc1,i,22.9,?,i,-2.5,18.4µM*
O=C(Cc1cccc2ccccc12)NN1C(=O)/C(=C\c2cccnc2)SC1=S,i,-25.2,-17.8%,i,-14.6,2.8%
Cc1nn(C)c(C(=O)Sc2ccccc2)c1[N+](=O)[O-],i,-21.1,68.5%,i,-8.8,-2.4%
COc1ccc(N2CCN(C(=O)CSc3nnc4n3C(C)(C)Cc3ccccc3-4)CC2)cc1,5.17µM*,43.7,6.3%,?,27.5,-5.8%
COc1ccc(S(=O)(=O)NCCc2sc(-c3cccc(F)c3)nc2C)cc1,i,·,·,i,7.8,·
CCCC(=O)Nc1nc2ccc(NC(=O)c3ccccc3F)cc2s1,1.84µM*,-26.8,6.51µM*,2.06µM*,-4.6,8.2µM*
Cc1n[nH]c(C)c1S(=O)(=O)N1CCCC(C(=O)NCc2ccc(F)cc2)C1 (centres undefined),i,-6.8,0.731µM*,i,11.5,-59.0%
O=C1C2CCCN2C(=O)N1CCCN1CCN(c2ccc([N+](=O)[O-])cc2)CC1 (centres undefined),i,-22.7,-11.9%,i,-1.4,-6.9%
Cc1ccc(NC(=O)c2cn(-c3ccccc3)nc2-c2ccccc2)cc1,?,·,·,i,-20.7,·
COc1ccccc1CNC(=O)COc1cc2c(c3oc(=O)cc(C)c13)CCC(C)(C)O2,16.4µM*,48.2,?,i,11.3,?
C/C=C1\NC(=O)[C@H]2CSSCC/C=C/[C@H](CC(=O)N[C@H](C(C)C)C(=O)N2)OC(=O)C(C(C)C)NC1=O (some centres undefined),·,·,·,·,-2.0,·
CC(=O)Nc1ccc(NC(=O)c2cc(-c3ccc(F)cc3C)n[nH]2)cc1,i,?,·,i,-7.2,·
Cc1cc(NC(=O)COC(=O)C(Nc2ccc(C(F)(F)F)cc2Cl)C(C)C)no1 (centres undefined),i,-17.6,20.6µM*,i,2.2,22.8%
Cc1c(NC(=O)c2ccc3c(c2)C(=O)N(CC2CCCO2)C3=O)cccc1C(=O)O (centres undefined),i,14.6,-0.9%,i,4.8,4.11µM*
CC(=NNC(=S)Nc1ccc(C)cc1)c1ccccn1,?,-50.5*,?,?,3.7,?
Cc1ccc(C)c(C(=O)Cn2ncc(Cl)c(Cl)c2=O)c1,?,-27.6,4.61µM*,?,-8.9,?
Cc1cccc(NC(=S)N(Cc2cccs2)Cc2cc3cc(C)cc(C)c3[nH]c2=O)c1,20.6µM*,-6.1,10.2%,?,-14.6,-1.6%
CN(C)CCCOC(=O)c1ccc(Cl)cc1Cl,i,?,-1.7%,i,-38.3,-2.2%
CCCCc1ccc2nc(NC(=O)OC)[nH]c2c1,·,·,?,·,-9.1,0.128µM*
CS/C(N)=N/N=C/c1ccc([N+](=O)[O-])cc1,i,-50.7*,-0.5%,i,-0.5,0.9%
Cc1cccc(-n2ncc3c(N4CCCc5ccccc54)ncnc32)c1,8.2µM*,46.0,11.6µM*,?,3.7,20.6µM*
Cc1ccc(OC(=O)c2cc(-c3ccccc3)nc3ccc(C)cc23)cc1,i,·,·,i,3.8,·
COc1ccc(CN(C(=O)c2nsc(Cl)c2Cl)C(C(=O)NC2CCCC2)c2ccc(C)cc2)cc1 (centres undefined),?,-24.9,?,?,-11.5,?
SMILES,KB-V1 cytotox,DRD3 antagonist,MCF10A rereplic,KB-3-1 cytotox,DRD3 agonist,SW480 rereplic
O=C1CC(c2ccc(Cl)cc2)Oc2ccc(Cl)cc21 (centres undefined),i,-17.5,?,i,-6.9,?
CCn1ncc(Br)c1C(=O)Nc1cccc(F)c1,i,-6.1,2.5%,i,-9.4,1.0%
O=C(NC1CC(=O)N(c2ccc(F)cc2)C1)c1ccco1 (centres undefined),·,·,·,·,0.7,·
N#Cc1cccc(NC(=O)C2CCN(c3ncccn3)CC2)c1,i,·,·,i,5.9,·
Cc1ccc(S(=O)(=O)CS(=O)(=O)c2ccc(C)cc2)cc1,?,3.5,-0.6%,i,-7.7,-1.8%
COc1ccc(CNC(=O)C2CCCN(C(=O)c3cnn(-c4ccc(F)cc4)c3-n3cccc3)C2)cc1 (centres undefined),13µM*,·,·,?,5.8,·
CCOC(=O)c1c(NC(=O)COc2cccc(C)c2C)sc2c1CCC(CC)C2 (centres undefined),i,·,·,i,3.4,·
Cc1cc(N2CCCCCC2)n2nc(C)c(-c3ccccc3)c2n1,i,36.1,16.3%,?,1.8,-5.3%
CCCC1(c2ccccc2)NC(=O)N(CC(=O)c2[nH]c(C)c(C(=O)OCC)c2C)C1=O (centres undefined),23.1µM*,-0.8,26.4%,?,-0.8,10.9%
Cc1nc2ccccc2n1Cc1ccc(Br)cc1,?,10.6,-1.6%,?,-1.8,-2.1%
COc1ccc(-c2nnc3c4ccccc4c(-c4ccccc4)nn23)cc1,·,·,·,·,9.0,·
CCc1nn(CC(=O)NCCCN(CC(C)C)CC(C)C)c(=O)c2cc3sc(C)cc3n12,·,·,·,·,-5.5,·
COC(=O)CN(c1cc(Cl)ccc1OC)S(=O)(=O)c1ccc(C)cc1,?,-15.8,?,?,-7.5,?
CCN(CC)C(=S)S,·,·,6.1%,·,-6.6,?
CC(C)N1C/C(=C/c2cccnc2)C(=O)/C(=C/c2cccnc2)C1,14.6µM*,?,1.16µM*,?,6.9,?
O=C(COC(=O)/C=C/c1ccccc1)Nc1ccc(Cl)cn1,i,-6.6,-0.1%,i,3.8,-11.1%
COc1ccc(Oc2nc(-c3ccncc3)nc3ccccc23)cc1,i,14.4,4.4%,i,19.9,0.2%[9.22 µM]
CCCCc1ccc(N/C(N)=N/c2nc(C)cc(C)n2)cc1,6.51µM*,18.2,?,?,16.3,?
CCCCCn1c(CN(C)Cc2ccccc2)nc2c1c(=O)n(C)c(=O)n2C,2.31µM*,15.2,?,18.4µM*,0.9,4.6%
O=C(CCSCc1cccc(Cl)c1)NCc1ccccc1Cl,·,·,·,·,0.9,·
O=C1c2ccccc2C(=Cc2cccnc2)c2ccccc21,i,16.6,·,i,6.2,·
Fc1ccc(-n2cc(CNCCc3ccncc3)c(-c3ccccc3Cl)n2)cc1,i,-0.9,2.5%,i,-11.3,1.0%
O=C(Cn1nc(CNc2ccc(Br)cc2)[n+]2c1CCCCC2)c1ccc([N+](=O)[O-])cc1,i,4.2,6.7%,13µM*,5.5,-6.8%
